In article PMC7862700, “An all-to-all approach to the identification of sequence-specific readers for epigenetic DNA modifications on cytosine”:

What was measured:
Test in all cases: DAPPL (digital affinity profiling via proximity ligation, sequencing); 10 mM Tris-HCl pH 7.5, 50 mM NaCl, 1 mM DTT, 4% glycerol, room temperature, 30 min; GST-TFs on glutathione beads, 16-mer random dsDNA library, 0.1% formaldehyde crosslink after washing; high values mean tight binding
[1] = molecular target: T1, FEV (Homo sapiens, UniProt Q99581 1-238); conditions: protein: recombinant; tags: N-terminal GST; dsDNA, one strand shown
T1 sequence: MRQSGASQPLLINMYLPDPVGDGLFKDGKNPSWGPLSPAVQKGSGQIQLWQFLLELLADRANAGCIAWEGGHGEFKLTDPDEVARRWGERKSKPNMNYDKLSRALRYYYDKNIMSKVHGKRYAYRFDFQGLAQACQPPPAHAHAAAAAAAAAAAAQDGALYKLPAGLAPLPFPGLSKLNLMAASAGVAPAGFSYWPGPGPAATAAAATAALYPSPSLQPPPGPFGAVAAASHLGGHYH
How it was run: (§1)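 After expression in yeast as GST fusions, human transcription factors were bound to glutathione beads, DNA-barcoded and mixed with a tag-only sample. The pools were incubated with 200 nmole of a 16-mer random double-stranded DNA library in Tris/NaCl/DTT/glycerol buffer (30 min, room temperature), washed and crosslinked with 0.1% formaldehyde. Proximity ligation with BsaI/T4 ligase ran for 1 h at 37 °C, before PCR amplification and sequencing on an Illumina NextSeq500. Binding signal is a hexamer's read frequency for a factor divided by its frequency for the tag-only sample.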

[2] = molecular target: ETV5 (Homo sapiens, UniProt P41161 1-510); conditions: protein: recombinant; tags: N-terminal GST; dsDNA, one strand shown
Sequence of ETV5 (P41161 whole entry): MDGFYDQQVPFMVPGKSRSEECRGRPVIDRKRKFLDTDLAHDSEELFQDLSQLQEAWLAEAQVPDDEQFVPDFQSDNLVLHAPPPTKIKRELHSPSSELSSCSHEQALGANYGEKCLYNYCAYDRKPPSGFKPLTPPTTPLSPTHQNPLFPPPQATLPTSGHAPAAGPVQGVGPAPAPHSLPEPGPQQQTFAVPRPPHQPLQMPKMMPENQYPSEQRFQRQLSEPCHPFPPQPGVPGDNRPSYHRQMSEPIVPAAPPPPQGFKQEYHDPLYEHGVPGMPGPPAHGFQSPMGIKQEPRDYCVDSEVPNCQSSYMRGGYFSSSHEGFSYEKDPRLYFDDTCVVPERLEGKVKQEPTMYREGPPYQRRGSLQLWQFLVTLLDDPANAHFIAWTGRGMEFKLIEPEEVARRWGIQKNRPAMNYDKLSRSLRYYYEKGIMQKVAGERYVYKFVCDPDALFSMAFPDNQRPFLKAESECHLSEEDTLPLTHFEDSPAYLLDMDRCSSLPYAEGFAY
How it was run: as §1

[3] = molecular target: HSF1 (Homo sapiens, UniProt Q00613 1-529); conditions: protein: recombinant; tags: N-terminal GST; chain copies: 3; dsDNA, one strand shown
Sequence of HSF1 (Q00613 whole entry): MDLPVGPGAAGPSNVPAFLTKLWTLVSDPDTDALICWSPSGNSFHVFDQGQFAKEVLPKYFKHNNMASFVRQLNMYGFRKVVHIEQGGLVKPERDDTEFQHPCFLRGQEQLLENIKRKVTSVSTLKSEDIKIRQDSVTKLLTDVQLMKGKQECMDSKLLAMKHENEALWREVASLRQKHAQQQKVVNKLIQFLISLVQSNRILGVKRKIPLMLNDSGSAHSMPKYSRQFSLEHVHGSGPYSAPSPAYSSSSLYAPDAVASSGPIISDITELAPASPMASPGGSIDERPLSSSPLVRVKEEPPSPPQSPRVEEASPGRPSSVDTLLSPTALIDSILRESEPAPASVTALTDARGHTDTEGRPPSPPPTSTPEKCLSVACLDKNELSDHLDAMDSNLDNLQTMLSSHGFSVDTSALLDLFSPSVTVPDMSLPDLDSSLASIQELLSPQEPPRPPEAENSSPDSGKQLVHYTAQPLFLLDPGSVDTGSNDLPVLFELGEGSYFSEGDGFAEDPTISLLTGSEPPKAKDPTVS
How it was run: as §1

[4] = molecular target: T2, SPIC (Homo sapiens, UniProt Q8N5J4 1-248); conditions: protein: recombinant; tags: N-terminal GST; dsDNA, one strand shown
T2 sequence: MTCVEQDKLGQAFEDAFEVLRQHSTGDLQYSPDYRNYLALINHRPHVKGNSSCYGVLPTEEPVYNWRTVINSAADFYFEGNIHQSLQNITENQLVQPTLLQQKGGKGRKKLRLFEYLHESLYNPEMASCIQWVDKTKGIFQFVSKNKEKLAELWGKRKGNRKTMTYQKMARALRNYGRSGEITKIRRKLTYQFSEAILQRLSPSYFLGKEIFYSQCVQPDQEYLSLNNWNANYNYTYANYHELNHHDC
How it was run: as §1

[5] = molecular target: ELF4 (Homo sapiens, UniProt Q99607 1-663); conditions: protein: recombinant; tags: N-terminal GST; dsDNA, one strand shown
Sequence of ELF4 (Q99607 whole entry): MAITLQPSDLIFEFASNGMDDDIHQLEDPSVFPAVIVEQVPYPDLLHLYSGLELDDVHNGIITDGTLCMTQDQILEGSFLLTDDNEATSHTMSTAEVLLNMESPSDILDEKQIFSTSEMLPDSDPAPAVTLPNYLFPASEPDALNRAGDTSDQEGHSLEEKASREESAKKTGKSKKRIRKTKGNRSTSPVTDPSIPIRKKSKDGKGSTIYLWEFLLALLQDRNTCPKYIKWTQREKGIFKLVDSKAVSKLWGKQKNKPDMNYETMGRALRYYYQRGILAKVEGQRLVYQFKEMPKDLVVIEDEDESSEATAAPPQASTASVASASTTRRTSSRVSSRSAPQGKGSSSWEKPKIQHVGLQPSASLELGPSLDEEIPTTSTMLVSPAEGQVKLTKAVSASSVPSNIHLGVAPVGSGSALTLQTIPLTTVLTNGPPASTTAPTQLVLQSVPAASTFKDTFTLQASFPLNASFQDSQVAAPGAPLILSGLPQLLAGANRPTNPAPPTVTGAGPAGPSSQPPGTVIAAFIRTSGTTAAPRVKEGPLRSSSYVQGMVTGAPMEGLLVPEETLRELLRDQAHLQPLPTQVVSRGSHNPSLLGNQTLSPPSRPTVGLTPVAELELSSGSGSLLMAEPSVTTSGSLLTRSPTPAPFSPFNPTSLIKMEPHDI
How it was run: as §1

[6] = molecular target: T3, ELK4 (Homo sapiens, UniProt P28324-2 1-405); conditions: protein: recombinant; tags: N-terminal GST; dsDNA, one strand shown
T3 sequence: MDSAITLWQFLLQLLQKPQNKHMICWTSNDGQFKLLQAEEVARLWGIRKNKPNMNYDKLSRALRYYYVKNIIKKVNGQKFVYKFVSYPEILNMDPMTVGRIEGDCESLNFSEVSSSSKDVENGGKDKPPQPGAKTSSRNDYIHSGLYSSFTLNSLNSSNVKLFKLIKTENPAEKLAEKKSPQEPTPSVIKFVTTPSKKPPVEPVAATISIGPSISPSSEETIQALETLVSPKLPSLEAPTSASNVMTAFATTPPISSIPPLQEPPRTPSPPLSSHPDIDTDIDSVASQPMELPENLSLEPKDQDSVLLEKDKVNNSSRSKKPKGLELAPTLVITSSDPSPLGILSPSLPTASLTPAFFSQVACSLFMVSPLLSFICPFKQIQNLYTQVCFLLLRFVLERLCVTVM
How it was run: as §1

[7] = molecular target: T4, ETV2 (Homo sapiens, UniProt O00321 1-342); conditions: protein: recombinant; tags: N-terminal GST; dsDNA, one strand shown
T4 sequence: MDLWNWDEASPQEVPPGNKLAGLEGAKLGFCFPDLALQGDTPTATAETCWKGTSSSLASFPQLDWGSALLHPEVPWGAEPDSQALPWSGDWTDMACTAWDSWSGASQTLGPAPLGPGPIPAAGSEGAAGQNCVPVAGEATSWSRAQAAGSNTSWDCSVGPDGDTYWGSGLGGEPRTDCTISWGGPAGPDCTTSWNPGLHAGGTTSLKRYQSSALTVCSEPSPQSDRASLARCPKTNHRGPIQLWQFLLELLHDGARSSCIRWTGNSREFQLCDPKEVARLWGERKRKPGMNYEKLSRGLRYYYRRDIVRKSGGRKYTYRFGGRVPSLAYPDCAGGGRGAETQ
How it was run: as §1

[8] = molecular target: T5, ELF3 (Homo sapiens, UniProt P78545 1-371); conditions: protein: recombinant; tags: N-terminal GST; dsDNA, one strand shown
T5 sequence: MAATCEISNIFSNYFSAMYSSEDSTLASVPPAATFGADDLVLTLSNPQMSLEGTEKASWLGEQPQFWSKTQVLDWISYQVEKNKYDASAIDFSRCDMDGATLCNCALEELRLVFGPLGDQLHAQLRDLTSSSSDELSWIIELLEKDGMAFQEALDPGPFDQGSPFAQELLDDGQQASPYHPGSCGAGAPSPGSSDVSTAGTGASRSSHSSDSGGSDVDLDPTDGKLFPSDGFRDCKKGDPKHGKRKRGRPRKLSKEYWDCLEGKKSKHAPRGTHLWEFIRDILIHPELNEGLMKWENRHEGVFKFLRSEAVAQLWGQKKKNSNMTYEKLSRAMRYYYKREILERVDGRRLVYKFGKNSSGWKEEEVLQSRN
How it was run: as §1

[9] = molecular target: CRX (Homo sapiens, UniProt O43186 1-299); conditions: protein: recombinant; tags: N-terminal GST; dsDNA, one strand shown
Sequence of CRX (O43186 whole entry): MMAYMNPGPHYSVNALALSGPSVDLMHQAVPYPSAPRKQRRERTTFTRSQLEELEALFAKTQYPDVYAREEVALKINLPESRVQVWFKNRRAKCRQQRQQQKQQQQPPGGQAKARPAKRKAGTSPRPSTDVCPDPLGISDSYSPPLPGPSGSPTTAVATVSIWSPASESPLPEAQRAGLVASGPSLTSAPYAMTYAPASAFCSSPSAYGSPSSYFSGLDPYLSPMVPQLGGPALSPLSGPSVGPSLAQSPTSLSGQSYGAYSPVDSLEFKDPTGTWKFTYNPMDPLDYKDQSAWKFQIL
How it was run: as §1

[10] = molecular target: ETV1 (Homo sapiens, UniProt P50549 1-477); conditions: protein: recombinant; tags: N-terminal GST; dsDNA, one strand shown
Sequence of ETV1 (P50549 whole entry): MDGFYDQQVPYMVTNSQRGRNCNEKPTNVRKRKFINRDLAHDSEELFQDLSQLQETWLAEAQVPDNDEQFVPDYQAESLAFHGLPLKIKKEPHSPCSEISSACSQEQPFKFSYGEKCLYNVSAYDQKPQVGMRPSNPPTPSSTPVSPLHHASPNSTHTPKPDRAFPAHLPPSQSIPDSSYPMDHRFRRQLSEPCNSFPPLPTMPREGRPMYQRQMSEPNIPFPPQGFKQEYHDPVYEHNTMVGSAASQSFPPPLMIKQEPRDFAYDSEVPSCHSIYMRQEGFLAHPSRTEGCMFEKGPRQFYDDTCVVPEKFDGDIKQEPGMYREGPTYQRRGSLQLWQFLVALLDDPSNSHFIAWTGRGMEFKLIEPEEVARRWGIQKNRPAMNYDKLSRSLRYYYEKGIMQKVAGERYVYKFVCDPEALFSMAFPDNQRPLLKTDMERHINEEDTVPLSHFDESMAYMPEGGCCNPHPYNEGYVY
How it was run: as §1

[11] = molecular target: T6, ERF (Homo sapiens, UniProt P50548 1-548); conditions: protein: recombinant; tags: N-terminal GST; dsDNA, one strand shown
T6 sequence: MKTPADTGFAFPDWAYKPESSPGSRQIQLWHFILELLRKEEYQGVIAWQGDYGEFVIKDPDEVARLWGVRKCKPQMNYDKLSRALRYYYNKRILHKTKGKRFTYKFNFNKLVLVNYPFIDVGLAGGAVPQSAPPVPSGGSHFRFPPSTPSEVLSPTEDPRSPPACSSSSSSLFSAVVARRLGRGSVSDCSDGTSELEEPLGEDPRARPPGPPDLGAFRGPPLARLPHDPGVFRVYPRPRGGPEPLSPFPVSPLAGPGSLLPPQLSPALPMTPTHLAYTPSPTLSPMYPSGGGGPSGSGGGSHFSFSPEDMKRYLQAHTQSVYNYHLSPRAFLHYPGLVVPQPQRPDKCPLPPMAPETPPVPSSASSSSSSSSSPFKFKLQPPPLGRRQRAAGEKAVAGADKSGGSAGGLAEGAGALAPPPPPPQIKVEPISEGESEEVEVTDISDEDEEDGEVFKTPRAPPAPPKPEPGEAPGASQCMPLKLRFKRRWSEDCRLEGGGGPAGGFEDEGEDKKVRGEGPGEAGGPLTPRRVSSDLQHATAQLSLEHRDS
How it was run: as §1

[12] = molecular target: T7, ETV3L (Homo sapiens, UniProt Q6ZN32 1-361); conditions: protein: recombinant; tags: N-terminal GST; dsDNA, one strand shown
T7 sequence: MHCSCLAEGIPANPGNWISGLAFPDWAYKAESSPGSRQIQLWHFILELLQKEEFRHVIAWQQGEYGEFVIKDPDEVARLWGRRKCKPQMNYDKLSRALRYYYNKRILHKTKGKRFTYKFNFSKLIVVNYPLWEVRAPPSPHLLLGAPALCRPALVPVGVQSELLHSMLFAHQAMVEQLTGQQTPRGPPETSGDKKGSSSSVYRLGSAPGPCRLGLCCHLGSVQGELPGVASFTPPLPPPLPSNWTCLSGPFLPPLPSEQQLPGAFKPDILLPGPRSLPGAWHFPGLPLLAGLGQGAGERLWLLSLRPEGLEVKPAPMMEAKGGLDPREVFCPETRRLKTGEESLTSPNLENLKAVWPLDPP
How it was run: as §1

[13] = molecular target: T8, ETS2 (Homo sapiens, UniProt P15036 1-469); conditions: protein: recombinant; tags: N-terminal GST; dsDNA, one strand shown
T8 sequence: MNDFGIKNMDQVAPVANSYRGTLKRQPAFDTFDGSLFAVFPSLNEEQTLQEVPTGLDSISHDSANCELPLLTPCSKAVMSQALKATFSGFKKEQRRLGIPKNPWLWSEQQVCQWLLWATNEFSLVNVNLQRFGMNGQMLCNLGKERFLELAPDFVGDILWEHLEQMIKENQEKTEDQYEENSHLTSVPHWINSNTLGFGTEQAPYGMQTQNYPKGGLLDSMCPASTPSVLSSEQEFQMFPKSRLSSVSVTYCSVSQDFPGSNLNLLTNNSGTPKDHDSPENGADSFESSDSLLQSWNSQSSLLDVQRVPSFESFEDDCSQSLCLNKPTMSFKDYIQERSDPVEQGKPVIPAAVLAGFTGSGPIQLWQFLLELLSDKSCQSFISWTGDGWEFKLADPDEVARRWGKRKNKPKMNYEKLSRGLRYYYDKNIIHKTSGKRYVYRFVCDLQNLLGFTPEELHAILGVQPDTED
How it was run: as §1

[14] = molecular target: T9, SPDEF (Homo sapiens, UniProt O95238 1-335); conditions: protein: recombinant; tags: N-terminal GST; dsDNA, one strand shown
T9 sequence: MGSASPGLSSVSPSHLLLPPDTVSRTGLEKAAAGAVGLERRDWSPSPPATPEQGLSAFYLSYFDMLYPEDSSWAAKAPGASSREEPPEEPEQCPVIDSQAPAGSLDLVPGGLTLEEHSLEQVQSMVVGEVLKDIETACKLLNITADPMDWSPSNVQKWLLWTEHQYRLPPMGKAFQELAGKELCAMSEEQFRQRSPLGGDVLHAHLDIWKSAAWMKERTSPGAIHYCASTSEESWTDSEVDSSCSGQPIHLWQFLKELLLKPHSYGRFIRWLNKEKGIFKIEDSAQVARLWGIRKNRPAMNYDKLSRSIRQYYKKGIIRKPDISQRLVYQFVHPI
How it was run: as §1

[15] = molecular target: T10, ETV7 (Homo sapiens, UniProt Q9Y603 1-341); conditions: protein: recombinant; tags: N-terminal GST; dsDNA, one strand shown
T10 sequence: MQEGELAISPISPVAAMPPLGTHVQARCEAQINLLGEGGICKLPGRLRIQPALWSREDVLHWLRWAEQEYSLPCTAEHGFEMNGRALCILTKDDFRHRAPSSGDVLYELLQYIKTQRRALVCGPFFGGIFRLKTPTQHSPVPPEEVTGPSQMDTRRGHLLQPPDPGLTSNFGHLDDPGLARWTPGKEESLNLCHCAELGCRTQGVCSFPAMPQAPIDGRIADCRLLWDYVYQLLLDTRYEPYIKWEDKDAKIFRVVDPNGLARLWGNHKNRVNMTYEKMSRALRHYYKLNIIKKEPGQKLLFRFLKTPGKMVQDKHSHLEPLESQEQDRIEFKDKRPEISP
How it was run: as §1

[16] = molecular target: T11, ELF5 (Homo sapiens, UniProt Q9UKW6-2 1-255); conditions: protein: recombinant; tags: N-terminal GST; dsDNA, one strand shown
T11 sequence: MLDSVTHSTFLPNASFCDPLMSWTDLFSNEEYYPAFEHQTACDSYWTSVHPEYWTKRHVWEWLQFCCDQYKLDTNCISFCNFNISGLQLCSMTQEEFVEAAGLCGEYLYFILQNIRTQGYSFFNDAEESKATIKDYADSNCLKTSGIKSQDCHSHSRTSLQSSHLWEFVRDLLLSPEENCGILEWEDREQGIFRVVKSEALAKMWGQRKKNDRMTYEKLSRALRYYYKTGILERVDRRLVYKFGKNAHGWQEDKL
How it was run: as §1

[17] = molecular target: T12, ETV3 (Homo sapiens, UniProt P41162-2 1-143); conditions: protein: recombinant; tags: N-terminal GST; dsDNA, one strand shown
T12 sequence: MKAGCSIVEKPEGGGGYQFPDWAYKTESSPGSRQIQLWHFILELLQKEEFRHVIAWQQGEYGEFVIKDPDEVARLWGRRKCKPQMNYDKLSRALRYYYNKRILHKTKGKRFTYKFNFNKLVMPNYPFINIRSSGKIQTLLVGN
How it was run: as §1

[18] = molecular target: ETV6 (Homo sapiens, UniProt P41212 1-452); conditions: protein: recombinant; tags: N-terminal GST; dsDNA, one strand shown
Sequence of ETV6 (P41212 whole entry): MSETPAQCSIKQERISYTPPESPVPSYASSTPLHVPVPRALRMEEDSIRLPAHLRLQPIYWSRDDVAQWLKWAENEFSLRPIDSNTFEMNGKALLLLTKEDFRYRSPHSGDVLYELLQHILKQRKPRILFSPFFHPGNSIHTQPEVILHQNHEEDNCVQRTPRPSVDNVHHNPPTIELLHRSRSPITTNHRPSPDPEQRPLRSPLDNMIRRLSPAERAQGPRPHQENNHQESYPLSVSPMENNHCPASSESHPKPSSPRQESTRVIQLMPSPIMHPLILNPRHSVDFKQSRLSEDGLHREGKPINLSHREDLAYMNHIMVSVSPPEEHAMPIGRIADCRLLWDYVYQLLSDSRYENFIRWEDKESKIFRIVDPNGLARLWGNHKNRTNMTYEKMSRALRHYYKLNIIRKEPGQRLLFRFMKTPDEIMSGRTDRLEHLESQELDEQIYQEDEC
How it was run: as §1

## AAACCC
[1]
  binding signal: 1.29 fold enrichment (6-mer frequency, TF over GST control)
[2]
  binding signal: 1.29 fold enrichment (6-mer frequency, TF over GST control)
[3]
  binding signal: 1.21 fold enrichment (6-mer frequency, TF over GST control)
[4]
  binding signal: 1.2 fold enrichment (6-mer frequency, TF over GST control)
[5]
  binding signal: 1.34 fold enrichment (6-mer frequency, TF over GST control)
[6]
  binding signal: 1.24 fold enrichment (6-mer frequency, TF over GST control)
[7]
  binding signal: 1.34 fold enrichment (6-mer frequency, TF over GST control)
[8]
  binding signal: 1.42 fold enrichment (6-mer frequency, TF over GST control)
[9]
  binding signal: 1.35 fold enrichment (6-mer frequency, TF over GST control)
[10]
  binding signal: 1.36 fold enrichment (6-mer frequency, TF over GST control)
[11]
  binding signal: 1.28 fold enrichment (6-mer frequency, TF over GST control)
[12]
  binding signal: 1.29 fold enrichment (6-mer frequency, TF over GST control)
[13]
  binding signal: 1.26 fold enrichment (6-mer frequency, TF over GST control)
[14]
  binding signal: 1.34 fold enrichment (6-mer frequency, TF over GST control)
[15]
  binding signal: 1.25 fold enrichment (6-mer frequency, TF over GST control)
[16]
  binding signal: 1.31 fold enrichment (6-mer frequency, TF over GST control)
[17]
  binding signal: 1.29 fold enrichment (6-mer frequency, TF over GST control)
[18]
  binding signal: 1.34 fold enrichment (6-mer frequency, TF over GST control)
